# Only a selection was taken, and hits are over-represented in it overall.
# KDM5B inh: blocks human KDM5B histone demethylase activity; KDM5B demethylase, FDH-coupled NADH fluorescence (FDH is formaldehyde dehydrogenase); Potency, µM (top dose mostly 57.7 µM), actives largely listed as inhibitors; hit rate 2.6% among 220,000; Q9UGL1; active means well fitted inhibition curve with a large enough effect; further: 0% is about no effect; nearly all actives have a fitted effect of over 70% in size
#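 Here, H3K4me3 peptide (12.5 µM in substrate mix) is demethylated by KDM5BΔAP, 200 nM final, after 10 min compound exposure. Formaldehyde product is coupled through FDH (0.25 U/mL in mix) to NADH fluorescence; 30-min ΔRFU feeds dose-response curves.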
# Starred values were filed as active, the others as inactive; i = inactive. Potency means the concentration at half of the fitted maximal effect.
SMILES,KDM5B inh
COCCNc1ncc(-c2ccc(OC)cc2)c2c1OCC2,35µM*
CCCS(=O)(=O)N[C@@H]1CN(c2ncccn2)C[C@H]1CN(C)C,28µM*
COc1ccc2[nH]c(=O)c(CCC(=O)NCCCN3CCCC(C)C3)cc2c1 (centres undefined),32µM*
COc1ccccc1-c1cc(C(=O)N2CCOCC2)c2cnn(C)c2n1,i
O=C(Cn1ncc2ccccc2c1=O)Nc1ccc(F)cc1F,i
CC1CCC(NC(=O)CSCc2coc(-c3ccc(Cl)cc3)n2)CC1 (centres undefined),i
COCCN1C(=O)CO[C@H]2CN(CCCc3ccccc3)C[C@H]21,i
CC(CNC(=O)CCCNC(=O)C1CC1)c1ccccc1 (centres undefined),i
COc1ccc(N2CC(c3noc(-c4ccc(N(C)C)cc4)n3)CC2=O)cc1 (centres undefined),35µM*
Cc1cccc(N/N=C/c2ccc(Cl)c(Cl)c2)c1,i
COc1cc(C(=O)OCc2nc(N)c3ccccc3n2)ccc1C,i
O=C(NCCc1cnn(-c2ccccc2)c1)C1NCCc2[nH]cnc21 (centres undefined),i
COCCNC(=O)Cc1nn(C)c(=O)c2ccccc12,i
CC(C)CCNC(=O)C1(NC(=O)NCc2ccccc2)CCCC1,i
COc1cccc(-c2nc(CS(=O)(=O)CC(=O)NCc3ccccc3Cl)c(C)o2)c1,i
Cc1ccc(C(=O)c2ccccc2C(=O)OCCCc2ccccc2)cc1C,i
O=C(c1cc(-c2ccccc2)nc2ccccc12)N1CCN(c2ncccn2)CC1,i
O=C(Cc1ccccc1)NCCc1csc2nc(-c3ccc(Cl)cc3)nn12,i
COc1ccc2[nH]c3c(c2c1)CCNC31CCN(C(=O)c2cnc(C)cn2)CC1,i
O=C(CCc1ncc(-c2ccccc2F)o1)N1CCN(S(=O)(=O)c2cc(F)ccc2F)CC1,i
CCCN1CCC(NC(=O)CC23CC4CC(CC(C4)C2)C3)CC1,i
Cc1[nH]c2ccccc2c1C(=O)/C=C/c1ccc(F)c(F)c1,i
CN1CC(=O)N(c2ccccc2F)Cc2c1ncnc2N1CCc2ccccc2C1,i
COc1cccc(N2CCN(C(=O)C3CCCN(c4cnc5nccnc5c4)C3)CC2)c1 (centres undefined),i
CC1(C)SC2c3ccccc3C(=O)N2[C@@H]1C(=O)NCc1ccc(Cl)cc1 (some centres undefined),i
SMILES,KDM5B inh
CC1(C(=O)NCC2CC2)CCc2cnc(NCc3ccccc3)nc21 (centres undefined),40µM*
CCn1cnnc1CC1CCN(C(=O)CCC(=O)n2nc(C)c3ccccc32)CC1,i
O=S(=O)(Nc1ccc2cn[nH]c2c1)c1ccccc1C(F)(F)F,i
Cn1ncc2c(NCCc3cn4ccccc4n3)nc(C3CCCC3)nc21,20µM*
Cc1cc(-c2cc(C(=O)NCc3c(C)cc(C)[nH]c3=O)c3c(c2)ncn3C)ccn1,i
O=C(c1ccccc1F)N(Cc1ccc2[nH]ccc2c1)C1CC1,i
Cc1cc(C)c(CNC(=O)c2cc(-c3cnn(C)c3)cc3c2OCCN3C)c(=O)[nH]1,32µM*
Cc1ccc2nc(-c3ccccc3)cc(C(=O)OCc3ccc(-c4ccccc4)cc3)c2c1,i
COc1ccc(OC)c(NC(=O)Cn2c(N3CCc4ccccc4C3)nc(C)cc2=O)c1,28µM*
O=C(c1ccc(N2CC3CC(C2)[C@H]2CCCC(=O)N2C3)nc1)N1CCOCC1 (some centres undefined),i
CCN(CC)C(=O)c1ccc2c(c1)n(Cc1ccc(OC)cc1)c(=O)c1ccnn12,i
N#C/C(=C\c1cn(CC(=O)NCc2ccco2)c2ccccc12)C(=O)NCc1ccco1,i
N#Cc1ccc(C(=O)N2CCC(Cc3nc(-c4ccncc4)n[nH]3)C2)cc1 (centres undefined),i
CCN1CCC(N(C(=O)c2cn(C)c3ccccc23)C2CC2)CC1,i
O=C(COC(=O)CNC(=O)c1ccc2ccccc2c1)Nc1ncc(Cl)cc1Cl,i
O=C(Cc1cccc(F)c1)Nc1cccc(-c2nnc3n2CCCC3)c1,i
N#Cc1ccc(CN2CCC(N3Cc4cccn4C3=O)CC2)cc1,i
COc1ccc(OC)c(NC(=O)Cn2ccc3ccccc32)c1,i
COc1ccc(-c2[nH]ncc2CNc2cc(C3CC(O)C3)nc(C)n2)cc1 (centres undefined),i
O=C(c1nc(-c2cccnc2)c2ccccn12)N1CCN(c2ncccn2)CC1,i
COc1ccc(OC)c(C(C)NC(=O)CSC(C)(C)C)c1 (centres undefined),i
COc1ccc(CN(C(=O)c2cc(=O)c3cc(Cl)ccc3o2)C2CCS(=O)(=O)C2)cc1 (centres undefined),i
O=c1oc2ccccc2c(N2CCCC2)c1NS(=O)(=O)c1ccccc1Cl,i
CN(Cc1cccc(C(F)(F)F)c1)C(=O)C1CCCC1,i
Cc1cc(CN(C)c2ccc(-c3nc(COc4ccccc4)no3)cn2)on1,35µM*
SMILES,KDM5B inh
Cc1c(CNCc2ccccc2)c(C(=O)O)c(C)n1Cc1ccc(F)cc1Cl,i
COc1ccc2c(c1)CC/C2=N\OC(=O)c1cc(Cl)ccc1SC,i
Cc1nc2n(c1C(=O)NCc1cccs1)CCC(Nc1ccccc1)C2 (centres undefined),i
COC(=O)c1c(C)[nH]c(-c2ccccc2F)c1C1C(=O)Nc2ccccc21 (centres undefined),i
c1cnn(-c2ccc(-c3n[nH]c(C4CCOCC4)n3)cc2)c1,i
COCCNC(=O)C1(C)CCc2cnc(NCc3ccccc3)nc21 (centres undefined),35µM*
Cc1cccc(N2NC3(CCCCC3)NC2=S)c1C,i
O=C(NCCCc1ccccc1)c1cc(-c2cccc3ccccc23)nc2ccccc12,i
COCCn1c(SCc2nc(C(C)(C)C)no2)nc2sc(C)c(C)c2c1=O,i
Cc1cc(C)c(CNC(=O)c2nc(-c3cccnc3)cc3[nH]ccc23)c(=O)[nH]1,i
COc1ccc(CCC(=O)N2CCCC(Cc3noc(-c4ccccc4)n3)C2)cc1 (centres undefined),i
CCNC(=O)NC(=O)CSc1nnc(-c2ccccc2)c(-c2ccccc2)n1,i
Cc1cc2oc(=O)cc(CN(C)Cc3cccs3)c2cc1C,i
Cc1nc2scc(CC(=O)N3CCOCC3)n2c(=O)c1-c1cc(C)n(-c2ccc(C(C)C)cc2)n1,25µM*
COc1ccc(NC(=O)c2cc3c(N4CCCC4)nc(C)cn3n2)c(OC)c1,i
Cc1cc(C)cc(NC(=O)CC(=O)N2CCN(C)C3(CCN(C)CC3)C2)c1,i
CC(NC(=O)c1ccc(Cl)c(S(=O)(=O)N2CCCC2)c1)c1cc2ccccc2o1 (centres undefined),i
COc1ccc(Nc2nc(NCC(C)O)nc3c2cnn3-c2ccccc2)cc1 (centres undefined),i
N#Cc1ccccc1CN1CCN(c2nccc(CCC(F)(F)F)n2)CC1,i
CC(C)CNC(=O)c1cc(C2CC2)nc2c1c(C1CCNC1)nn2C (centres undefined),89µM*
O=C(NC1CCC(O)CC1)c1ccc(-c2ncc3cnc(-c4cccc(F)c4)cn23)cc1 (centres undefined),22µM*
CCc1ccc(N2CC(c3noc(-c4ccsc4)n3)CC2=O)cc1 (centres undefined),i
O=C(NCCc1ccco1)C1CCN(S(=O)(=O)c2ccccc2)CC1,i
O=C(Nc1cccc(C(F)(F)F)c1)c1nc2c(o1)CCN(Cc1ccc(F)cc1)CC2,40µM*
O=C(CCc1conc1-c1cccc(F)c1)NCc1ccc(F)cc1,i
